In the library only some 1.8% were active in any assay of this set; here they are far more common.
GRK2 inh – human GRK2 inhibition via aptamer displacement | bead flow cytometry, FAM-aptamer displacement from GRK2 | inhibition of aptamer binding, % at 10 µM | 330,000 compounds, 0.59% hits | AID 488847;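 active = inhibition of aptamer binding above 40%, roughly 3 SD of noise, on plates passing a quality check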;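 also: median bead fluorescence of bound FAM aptamer so fluorescent compounds give negative values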
HDAC3 inh – human HDAC3 inhibition | O15379 | recombinant HDAC3, fluorogenic peptide/trypsin coupled, fluorescence | inhibition, % at 8.3 µM | 320,000 compounds, 0.15% hits | AID 2718; in the data active = inhibition above about 26%, passing the limit was not always enough; inconclusive = no clear call, values can overlap the other calls
Target sequence (O15379 whole entry, looked up): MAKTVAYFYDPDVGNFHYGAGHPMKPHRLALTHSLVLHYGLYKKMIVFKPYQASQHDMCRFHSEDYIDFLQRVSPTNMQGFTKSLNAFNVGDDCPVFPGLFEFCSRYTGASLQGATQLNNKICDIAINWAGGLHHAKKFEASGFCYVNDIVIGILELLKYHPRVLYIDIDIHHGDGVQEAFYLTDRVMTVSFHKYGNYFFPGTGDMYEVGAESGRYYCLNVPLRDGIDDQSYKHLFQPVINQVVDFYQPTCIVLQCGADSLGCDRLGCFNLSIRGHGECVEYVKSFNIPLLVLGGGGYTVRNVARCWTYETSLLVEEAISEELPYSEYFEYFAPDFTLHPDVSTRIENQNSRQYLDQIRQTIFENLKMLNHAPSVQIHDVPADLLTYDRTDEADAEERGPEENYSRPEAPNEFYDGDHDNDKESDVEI
H9c2 protect – myocardial damage modulation in H9c2 cells. AID 588492. 360,000 compounds, 0.63% hits. protection from H2O2 cell death, % at 20 µM. H9c2 cardiomyocytes, H2O2 injury protection, ATPLite, 2 h;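 active = compounds giving at least 50% protection of heart cells from peroxide-induced death in the single-dose screen, raw or plate-pattern-corrected value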
Neddyl block – cullin neddylation inhibition; TR-FRET cullin neddylation, biochemical; 360,000 compounds, 0.58% hits; P61081+Q13564; AID 651699; inhibition, % at 25 µM; in the data active = inhibition above about 36%
A number is an active result; - = inactive; ? = inconclusive; . = no result given.

SMILES	GRK2 inh	HDAC3 inh	H9c2 protect	Neddyl block
CCCCCCCCCCCCCCCC[N+](C)(C)CCN(Cc1ccc(OC)cc1)c1ncccn1	-	63	-	-
COc1ccc(F)cc1-c1cc(NC(C)=O)c2ncc(-c3cc(OC)c(OC)c(OC)c3)n2c1	.	.	-	-
C/C(=N\NC(=O)CN1CCCCC1)c1ccccc1O	-	-	-	-
COc1ccc([C@H]2CN(Cc3ccccc3)C(=O)[C@@H]2CC(=O)Nc2ccccc2)cc1	.	.	-	-
Cn1nnnc1SCC1=C(C(=O)O)N2C(=O)[C@@H](NC(=O)[C@H](O)c3ccccc3)[C@H]2SC1	52	-	-	-
COc1cccc(C2NC(=S)NC3=C2CCc2ccccc23)c1 (stereo not drawn)	-	-	-	-
C#CCOCCOCCOCCNc1nc(N2CCN(C(=O)CCCCCCCCCCNC(=O)[C@H](CCCCN)n3cc(C[C@@H](C)CC)nn3)CC2)nc(N2CCN(C(=O)CCCCCCCCCCNC(=O)[C@H](CCCN=C(N)N)n3cc(C[C@@H](C)CC)nn3)CC2)n1	-	?	-	-
O=c1c2ccccc2cnn1Cc1nnc(-c2cccs2)o1	-	-	-	-
CCCN(CC(=O)Nc1ccccc1C)C(=O)c1ccc(-c2ccc(C(C)=O)cc2)o1	-	-	-	60.7
CC(C)c1ccc(/C=C2\SC(=S)N(CCC(=O)N3CCCCC3CCO)C2=O)cc1 (stereo not drawn)	-	-	-	-
O=C(Cn1[nH]c(=O)c2ccccc2c1=O)NNC(=O)c1ccccc1	-	.	62	-
CC[C@@H]1C(c2ccccc2)=NN(c2ccccc2)[C@H]1C(=O)N1CCOC1=O	-	.	-	48.7
CCOC(=O)c1c(C)oc2c1c1c(c3ccccc32)OCN(Cc2ccccn2)C1	-	-	54	-
O=C(c1cc(=O)[nH]c2ccccc12)N1CCN(S(=O)(=O)c2ccc(Cl)cc2)CC1	-	-	87.9	-
Nc1nc(-c2ccco2)nn1C(=O)c1ccccc1Cl	.	.	-	-
O=C(Nc1sc2c(c1C(=O)NCCO)CCCC2)c1ccco1	-	-	-	40.0
CCCCCC(=O)N/N=C/c1ccc(N(C)C)cc1	-	-	-	42
CC(=O)Nc1ccc2nc(NC(=O)c3ccc([N+](=O)[O-])s3)sc2c1	87.0	-	.	.
Cc1ccc2nc(-c3ccc4c(c3)OCCO4)cc(C(=O)O)c2c1	-	-	-	38.3
O=C(CC(C(=O)c1ccccc1)c1ccccc1)c1ccccc1 (stereo not drawn)	.	.	56	-
OCC(Cc1ccccc1)Nc1c2ccccc2nc2ccccc12 (stereo not drawn)	-	-	-	43.5
Cc1cc(C)c2nc(NNC(=O)c3cc(-c4cccs4)nc4ccccc34)sc2c1	-	-	56	-
CN(CC(=O)Nc1cccc(F)c1)C(=O)C1CCN(S(=O)(=O)c2ccc3c(c2)OCCO3)CC1	-	-	-	-
COc1ccc(CCN2C(=O)COc3ccccc3C2C(=O)Nc2c(C)cccc2C)cc1OC (stereo not drawn)	.	.	.	-
COc1ccc(-c2cc(C(F)(F)F)nc(-n3cncn3)n2)cc1	-	-	-	.
SMILES	GRK2 inh	HDAC3 inh	H9c2 protect	Neddyl block
COc1cccc(C(=O)CN2CCN(S(=O)(=O)c3cccc([N+](=O)[O-])c3)CC2)c1	-	-	-	-
O=C(c1ccccc1F)N1CCN(S(=O)(=O)c2ccc3c(c2)OCCO3)CC1	-	31.9	-	-
CC[C@@H]1C(c2ccc(F)cc2)=NN(c2ccccc2)[C@H]1C(=O)N1CCOC1=O	-	.	-	-
CCOC(=O)c1c(NC(NC(C)=O)C(Cl)(Cl)Cl)sc2c1CCCC2 (stereo not drawn)	73	-	-	-
O=C(O)C1C2C=CC(C2)C1C(=O)NCc1ccc(Cl)cc1Cl (stereo not drawn)	-	-	-	-
O=C1Cc2ccccc2C(=O)N1	.	.	.	-
CCOC(=O)c1cn2nc(Oc3cccc(C(F)(F)F)c3)ccc2n1	-	-	-	55.1
COc1cc(C(=O)NC2CCN(C)CC2)ccc1Nc1ncc2c(n1)N(C1CCCCC1)CCC(=O)N2C	.	.	-	40
CCCNC1(C(N)=O)CCN(Cc2ccccc2)CC1	.	.	-	-
O=C(CC12CC3CC(CC(C3)C1)C2)N1CCN(S(=O)(=O)c2cccs2)CC1	-	-	-	-
O=S1(=O)N[C@@H](Cc2ccccc2)COc2cc(N3CCC[C@H]3CO)ccc21	.	.	.	-
CCN(C(=O)COC(=O)c1ncc(Cl)c(Cl)c1Cl)c1c(N)n(Cc2ccccc2)c(=O)[nH]c1=O	.	.	-	-
CN(CC(=O)Nc1cccc(F)c1)C(=O)CCCc1nc2ccccc2c(=O)[nH]1	-	.	60.4	-

Compound activity from PubChem.
